Reference: PubChem BioAssay (EPA / NIEHS)
Inconclusive results are not listed. Calls of active or inactive are those of the source. The calls were made as follows, unless noted: active = hit-call score of the fitted dose curve at least 0.9, where 1 is the maximum; inconclusive = response in the unintended direction; inactive = score below 0.9.

How the values were obtained:
[1] = TOX21_p53_BLA_p2_viability: Viability Assessment in the Tox21 HCT-116 p53 Agonism Beta-lactamase Assay, Phase 2 (AID 2283591);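 also: compound exposure lasted 16 h at 37 °C; actives lower the ATP signal meaning cytotoxicity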
Summary of the method: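 HCT116 p53-bla cells, 4000/well, dosed after 5 h plating (217-fold dilution of DMSO stocks) and incubated 16 h at 37C. Viability taken as cellular ATP by CellTiter-Glo luminescence after 30 min RT; signal loss marks cytotoxicity.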

[2] = TOX21_p53_BLA_p3_viability: Viability Assessment in the Tox21 HCT-116 p53 Agonism Beta-lactamase Assay, Phase 3 (AID 2283593);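 also: cells exposed to compound for 16 h before reading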
Summary of the method: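 HCT116 cells, 4000/well, dosed 5 h after plating by pin transfer (217-fold dilution from DMSO stock) and incubated 16 h at 37C, 5% CO2. Viability read as ATP luminescence with CellTiter-Glo after 30 min at room temperature.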

[3] = target: Cellular tumor antigen p53 (Homo sapiens) (UniProt P04637); assay: TOX21_p53_BLA_p3_ratio: Tox21 HCT-116 p53 Agonism Beta-lactamase Assay, Ratio, Phase 3 (AID 2283596)
Cellular tumor antigen p53 (Homo sapiens), sequence (P04637 whole entry, looked up): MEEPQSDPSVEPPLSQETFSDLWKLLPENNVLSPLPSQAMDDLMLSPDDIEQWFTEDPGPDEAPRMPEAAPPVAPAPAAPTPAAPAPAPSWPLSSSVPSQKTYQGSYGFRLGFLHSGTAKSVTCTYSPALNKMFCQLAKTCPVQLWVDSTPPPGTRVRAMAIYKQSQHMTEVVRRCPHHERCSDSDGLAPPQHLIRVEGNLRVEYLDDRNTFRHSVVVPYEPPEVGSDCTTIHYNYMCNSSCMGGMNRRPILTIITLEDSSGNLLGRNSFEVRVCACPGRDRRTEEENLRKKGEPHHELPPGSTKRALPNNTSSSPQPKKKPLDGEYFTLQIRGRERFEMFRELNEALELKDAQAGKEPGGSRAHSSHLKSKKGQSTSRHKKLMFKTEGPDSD
Summary of the method: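 Cells were seeded at 4000/well, rested 5 h at 37C, then dosed with DMSO compound solutions (217-fold dilution) for 16 h. CCF4-AM substrate was loaded for 2 h at room temperature, and the 460/530 nm emission ratio was fitted for gain of signal versus DMSO.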

[4] = target: Cellular tumor antigen p53 (Homo sapiens) (UniProt P04637); assay: TOX21_p53_BLA_p5_ratio: Tox21 HCT-116 p53 Agonism Beta-lactamase Assay, Ratio, Phase 5 (AID 2283599)
Summary of the method: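 HCT-116 p53-bla cells (4000/well) plated 5 h, dosed with compound (217-fold DMSO dilution) for 16 h at 37 C; CCF4-AM substrate 2 h at room temperature. Activity is the 460/530 nm emission ratio (405 nm excitation), fitted in gain-of-signal direction versus DMSO.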

[5] = target: Cellular tumor antigen p53 (Homo sapiens) (UniProt P04637); assay: TOX21_p53_BLA_p4_ratio: Tox21 HCT-116 p53 Agonism Beta-lactamase Assay, Ratio, Phase 4 (AID 2283601)
Summary of the method: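 HCT-116 p53 beta-lactamase reporter cells (4000/well) preincubated 5 h, then compound (217-fold dilution of DMSO stock) for 16 h at 37C. CCF4-AM substrate added 2 h at room temperature; 460/530 nm emission ratio fitted upward versus DMSO.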

[6] = CCTE_Harrill_HTTr_Viability_MCF7: CCTE's 6-hour Cell Viability Assessment for the High-Throughput Transcriptomics (HTTr) Platform, in MCF-7 cells cultured in DMEM + 10% fetal bovine serum, Harrill Lab (AID 2284010; active = hit-call score of the fitted dose curve at least 0.9, where 1 is the maximum; inactive = score below 0.9)
Summary of the method: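 Eight-point concentration series, six-hour exposure. Propidium iodide exclusion imaged to assess membrane integrity as a cytotoxicity readout; bidirectional fitting was done with DMSO as negative control and activity baseline.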

[7] = CCTE_Harrill_HTTr_CellCount_MCF7: CCTE's Cell Proliferation Assessment for the High-Throughput Transcriptomics (HTTr) Platform, Harrill Lab (AID 2284012);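 also: count of Hoechst-stained nuclei per well by high-content imaging in MCF-7 cells; cells exposed to compound for six hours; intended direction is loss of nuclei count meaning fewer cells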
Summary of the method: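 For this full-screen endpoint, MCF-7 cultures received eight compound dilutions for six hours. Well nuclei counts from Hoechst imaging were analyzed relative to DMSO.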

Measured: outcome

Cc1cccc2sc3nncn3c12
inactive: all assays above
